# How the values were obtained:
# Assay in all cases: DAPPL (digital affinity profiling via proximity ligation, sequencing); 10 mM Tris-HCl pH 7.5, 50 mM NaCl, 1 mM DTT, 4% glycerol, room temperature, 30 min; GST-TFs on glutathione beads, 16-mer random dsDNA library, 0.1% formaldehyde crosslink after washing; high values mean tight binding
# Conditions in all cases: protein: recombinant; tags: N-terminal GST; dsDNA, one strand shown
# FLI1 = target: T1, FLI1 (Homo sapiens, UniProt Q01543 1-452)
# T1 sequence: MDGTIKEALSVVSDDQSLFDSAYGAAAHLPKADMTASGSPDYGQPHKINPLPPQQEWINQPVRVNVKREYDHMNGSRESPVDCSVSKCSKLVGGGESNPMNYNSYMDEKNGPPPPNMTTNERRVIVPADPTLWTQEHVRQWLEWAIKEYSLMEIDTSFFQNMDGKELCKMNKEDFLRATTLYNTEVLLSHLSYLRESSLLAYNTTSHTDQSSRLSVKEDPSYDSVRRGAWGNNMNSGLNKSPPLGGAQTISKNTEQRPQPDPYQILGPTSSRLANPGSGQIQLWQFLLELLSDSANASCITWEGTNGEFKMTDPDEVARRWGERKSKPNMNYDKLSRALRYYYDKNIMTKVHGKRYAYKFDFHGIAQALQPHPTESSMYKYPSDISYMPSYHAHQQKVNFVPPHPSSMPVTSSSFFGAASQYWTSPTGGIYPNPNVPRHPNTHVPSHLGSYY
# How it was run: (§1)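 GST fusions of human transcription factors were expressed in yeast and captured with glutathione beads. Once given DNA barcodes and pooled alongside a tag-only sample, they were incubated for 30 min at room temperature with 200 nmole of a random double-stranded 16-mer DNA library in Tris/NaCl/DTT/glycerol buffer, then washed, crosslinked (0.1% formaldehyde), proximity-ligated, PCR-amplified and sequenced on an Illumina NextSeq500. The binding signal of each hexamer is its read frequency for a factor divided by its frequency for the tag-only sample.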
# ELK1 = target: T2, ELK1 (Homo sapiens, UniProt P19419 1-428)
# T2 sequence: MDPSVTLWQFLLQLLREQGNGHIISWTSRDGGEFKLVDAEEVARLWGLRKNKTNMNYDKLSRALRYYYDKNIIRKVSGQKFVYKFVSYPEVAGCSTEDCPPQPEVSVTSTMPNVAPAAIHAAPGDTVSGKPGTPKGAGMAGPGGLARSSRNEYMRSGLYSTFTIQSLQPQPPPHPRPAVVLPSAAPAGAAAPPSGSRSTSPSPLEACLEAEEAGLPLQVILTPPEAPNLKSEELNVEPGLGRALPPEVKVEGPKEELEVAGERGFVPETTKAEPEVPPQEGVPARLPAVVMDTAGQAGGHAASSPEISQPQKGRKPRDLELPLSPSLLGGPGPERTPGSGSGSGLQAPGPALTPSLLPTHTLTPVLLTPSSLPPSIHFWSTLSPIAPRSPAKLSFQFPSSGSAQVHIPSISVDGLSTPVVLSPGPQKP
# How it was run: as §1
# GABPA = target: T3, GABPA (Homo sapiens, UniProt Q06546 1-454)
# T3 sequence: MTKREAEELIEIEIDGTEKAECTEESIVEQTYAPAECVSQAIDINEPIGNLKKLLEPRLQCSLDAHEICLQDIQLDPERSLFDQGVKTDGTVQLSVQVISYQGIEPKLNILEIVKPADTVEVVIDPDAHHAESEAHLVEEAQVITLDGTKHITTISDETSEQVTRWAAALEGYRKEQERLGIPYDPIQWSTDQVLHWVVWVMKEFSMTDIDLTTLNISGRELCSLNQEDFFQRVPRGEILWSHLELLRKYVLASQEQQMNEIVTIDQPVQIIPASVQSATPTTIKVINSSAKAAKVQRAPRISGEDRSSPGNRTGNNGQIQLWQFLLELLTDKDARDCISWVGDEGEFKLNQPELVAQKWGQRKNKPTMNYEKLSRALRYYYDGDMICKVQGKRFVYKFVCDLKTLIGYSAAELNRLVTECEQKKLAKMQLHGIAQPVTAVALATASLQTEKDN
# How it was run: as §1
# ERG = target: T4, ERG (Homo sapiens, UniProt P11308 1-479)
# T4 sequence: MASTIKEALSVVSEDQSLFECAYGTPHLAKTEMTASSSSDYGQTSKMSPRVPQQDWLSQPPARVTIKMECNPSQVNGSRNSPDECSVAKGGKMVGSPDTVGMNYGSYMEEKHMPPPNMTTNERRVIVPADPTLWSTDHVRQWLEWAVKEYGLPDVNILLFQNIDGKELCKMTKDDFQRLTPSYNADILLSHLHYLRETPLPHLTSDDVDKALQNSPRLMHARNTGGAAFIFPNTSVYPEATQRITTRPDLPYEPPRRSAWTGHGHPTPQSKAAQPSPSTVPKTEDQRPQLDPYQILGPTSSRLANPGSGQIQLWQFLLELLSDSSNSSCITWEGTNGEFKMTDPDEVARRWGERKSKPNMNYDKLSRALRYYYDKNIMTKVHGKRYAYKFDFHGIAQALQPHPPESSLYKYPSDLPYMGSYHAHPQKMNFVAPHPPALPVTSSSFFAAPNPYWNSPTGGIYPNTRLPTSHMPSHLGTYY
# How it was run: as §1
# ELF1 = ELF1 (Homo sapiens, UniProt P32519 1-619)
# Chain of ELF1 (P32519 whole entry): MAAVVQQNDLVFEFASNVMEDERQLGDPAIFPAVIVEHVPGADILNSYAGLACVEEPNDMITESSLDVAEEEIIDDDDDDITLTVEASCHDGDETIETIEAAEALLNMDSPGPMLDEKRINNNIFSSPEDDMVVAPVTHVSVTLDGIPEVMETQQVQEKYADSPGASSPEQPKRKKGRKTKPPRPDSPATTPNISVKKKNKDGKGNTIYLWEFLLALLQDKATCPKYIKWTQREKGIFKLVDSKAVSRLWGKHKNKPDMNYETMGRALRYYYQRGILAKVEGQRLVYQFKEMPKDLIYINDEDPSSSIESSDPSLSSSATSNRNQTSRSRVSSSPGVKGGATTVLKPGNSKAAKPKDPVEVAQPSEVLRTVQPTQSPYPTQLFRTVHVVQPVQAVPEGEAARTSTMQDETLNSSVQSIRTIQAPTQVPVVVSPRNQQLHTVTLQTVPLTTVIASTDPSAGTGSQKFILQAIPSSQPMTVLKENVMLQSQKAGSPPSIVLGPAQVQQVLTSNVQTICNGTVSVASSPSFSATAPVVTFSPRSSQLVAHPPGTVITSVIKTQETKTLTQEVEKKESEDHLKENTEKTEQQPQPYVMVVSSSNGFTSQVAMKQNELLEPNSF
# How it was run: as §1
# EHF = target: T5, EHF (Homo sapiens, UniProt Q9NZC4 1-300)
# T5 sequence: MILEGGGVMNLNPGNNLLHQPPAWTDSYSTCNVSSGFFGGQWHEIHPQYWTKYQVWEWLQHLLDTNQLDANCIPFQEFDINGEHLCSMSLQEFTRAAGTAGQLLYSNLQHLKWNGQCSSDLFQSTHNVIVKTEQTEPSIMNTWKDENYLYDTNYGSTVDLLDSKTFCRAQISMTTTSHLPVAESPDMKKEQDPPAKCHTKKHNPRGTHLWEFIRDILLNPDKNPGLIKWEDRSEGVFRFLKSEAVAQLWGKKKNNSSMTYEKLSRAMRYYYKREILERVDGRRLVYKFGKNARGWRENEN
# How it was run: as §1
# SPI1 = SPI1 (Homo sapiens, UniProt P17947 1-270)
# How it was run: as §1
# SPIB = SPIB (Homo sapiens, UniProt Q01892 1-262)
# Chain of SPIB (Q01892 whole entry): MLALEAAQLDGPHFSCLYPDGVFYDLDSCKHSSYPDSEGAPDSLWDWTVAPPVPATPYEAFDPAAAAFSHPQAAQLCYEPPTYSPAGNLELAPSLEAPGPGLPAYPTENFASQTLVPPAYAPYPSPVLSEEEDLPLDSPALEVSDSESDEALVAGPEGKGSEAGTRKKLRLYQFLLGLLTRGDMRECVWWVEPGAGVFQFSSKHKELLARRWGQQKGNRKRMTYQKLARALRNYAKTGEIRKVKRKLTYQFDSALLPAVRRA
# How it was run: as §1
# ELK3 = target: T6, ELK3 (Homo sapiens, UniProt P41970 1-407)
# T6 sequence: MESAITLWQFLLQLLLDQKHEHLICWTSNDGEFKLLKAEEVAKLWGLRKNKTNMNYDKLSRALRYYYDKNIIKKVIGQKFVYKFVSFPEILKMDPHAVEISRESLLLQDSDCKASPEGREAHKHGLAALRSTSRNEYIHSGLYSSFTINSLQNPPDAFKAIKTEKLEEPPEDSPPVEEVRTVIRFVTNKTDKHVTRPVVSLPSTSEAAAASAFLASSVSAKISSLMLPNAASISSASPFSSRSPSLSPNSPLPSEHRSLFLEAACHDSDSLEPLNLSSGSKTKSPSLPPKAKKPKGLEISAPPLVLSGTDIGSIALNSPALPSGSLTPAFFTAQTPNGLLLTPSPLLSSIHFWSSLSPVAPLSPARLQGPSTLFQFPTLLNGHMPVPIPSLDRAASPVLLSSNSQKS
# How it was run: as §1
Sequence,binding signal (FLI1),binding signal (ELK1),binding signal (GABPA),binding signal (ERG),binding signal (ELF1),binding signal (EHF),binding signal (SPI1),binding signal (SPIB),binding signal (ELK3)
CCGCCC,"1.33 fold enrichment (6-mer frequency, TF over GST control)","1.39 fold enrichment (6-mer frequency, TF over GST control)","1.27 fold enrichment (6-mer frequency, TF over GST control)","1.29 fold enrichment (6-mer frequency, TF over GST control)","1.35 fold enrichment (6-mer frequency, TF over GST control)","1.29 fold enrichment (6-mer frequency, TF over GST control)","1.17 fold enrichment (6-mer frequency, TF over GST control)","1.19 fold enrichment (6-mer frequency, TF over GST control)","1.48 fold enrichment (6-mer frequency, TF over GST control)"
GCACAT,"1.16 fold enrichment (6-mer frequency, TF over GST control)","1.05 fold enrichment (6-mer frequency, TF over GST control)","1.16 fold enrichment (6-mer frequency, TF over GST control)","1.2 fold enrichment (6-mer frequency, TF over GST control)","1.1 fold enrichment (6-mer frequency, TF over GST control)","1.14 fold enrichment (6-mer frequency, TF over GST control)","1.14 fold enrichment (6-mer frequency, TF over GST control)","1.08 fold enrichment (6-mer frequency, TF over GST control)","1.17 fold enrichment (6-mer frequency, TF over GST control)"
TATACT,"1.25 fold enrichment (6-mer frequency, TF over GST control)","1.41 fold enrichment (6-mer frequency, TF over GST control)","1.43 fold enrichment (6-mer frequency, TF over GST control)","1.29 fold enrichment (6-mer frequency, TF over GST control)","1.39 fold enrichment (6-mer frequency, TF over GST control)","1.39 fold enrichment (6-mer frequency, TF over GST control)","1.35 fold enrichment (6-mer frequency, TF over GST control)","1.36 fold enrichment (6-mer frequency, TF over GST control)","1.43 fold enrichment (6-mer frequency, TF over GST control)"
GGATCC,"1.15 fold enrichment (6-mer frequency, TF over GST control)","1.13 fold enrichment (6-mer frequency, TF over GST control)","1.18 fold enrichment (6-mer frequency, TF over GST control)","1.25 fold enrichment (6-mer frequency, TF over GST control)","1.18 fold enrichment (6-mer frequency, TF over GST control)","1.16 fold enrichment (6-mer frequency, TF over GST control)","1.06 fold enrichment (6-mer frequency, TF over GST control)","1.24 fold enrichment (6-mer frequency, TF over GST control)","1.07 fold enrichment (6-mer frequency, TF over GST control)"
TTGTCC,"1.47 fold enrichment (6-mer frequency, TF over GST control)","1.32 fold enrichment (6-mer frequency, TF over GST control)","1.41 fold enrichment (6-mer frequency, TF over GST control)","1.4 fold enrichment (6-mer frequency, TF over GST control)","1.3 fold enrichment (6-mer frequency, TF over GST control)","1.31 fold enrichment (6-mer frequency, TF over GST control)","1.17 fold enrichment (6-mer frequency, TF over GST control)","1.34 fold enrichment (6-mer frequency, TF over GST control)","1.43 fold enrichment (6-mer frequency, TF over GST control)"
TGATGT,"1.31 fold enrichment (6-mer frequency, TF over GST control)","1.31 fold enrichment (6-mer frequency, TF over GST control)","1.19 fold enrichment (6-mer frequency, TF over GST control)","1.13 fold enrichment (6-mer frequency, TF over GST control)","1.26 fold enrichment (6-mer frequency, TF over GST control)","1.14 fold enrichment (6-mer frequency, TF over GST control)","1.25 fold enrichment (6-mer frequency, TF over GST control)","1.41 fold enrichment (6-mer frequency, TF over GST control)","1.12 fold enrichment (6-mer frequency, TF over GST control)"
TGTGCC,"1.17 fold enrichment (6-mer frequency, TF over GST control)","1.2 fold enrichment (6-mer frequency, TF over GST control)","1.07 fold enrichment (6-mer frequency, TF over GST control)","1.17 fold enrichment (6-mer frequency, TF over GST control)","1.21 fold enrichment (6-mer frequency, TF over GST control)","1.02 fold enrichment (6-mer frequency, TF over GST control)","1.06 fold enrichment (6-mer frequency, TF over GST control)","1.04 fold enrichment (6-mer frequency, TF over GST control)","1.3 fold enrichment (6-mer frequency, TF over GST control)"

# From article PMC7862700, “An all-to-all approach to the identification of sequence-specific readers for epigenetic DNA modifications on cytosine”
